Assay results published in PubChem BioAssay AID1159580 (chemical genetic matrix, 2015).
“And” between values parts separate entries of the source, which are not always exact repeats. Equal values may be shown once. About 2,000 (36%) of roughly 5,500 compounds were called active. About 18% were inconclusive and are not listed. No stated cut-off is given here; in the data, active means normalized growth mostly below about 0.91 (no sharp cut-off); inconclusive means no clear call, values can overlap the other calls; inactive means mostly above about 0.92. The list shows a part of the results.

Test: chemical genetic growth profiling, strain panel (AID 1159580);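 further: tested at 20 µM; growth read once vehicle control cultures reached saturation at 30 °C; 1 = growth at the plate median or of vehicle wells; lower values mean less growth of the strain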
Settings: S. cerevisiae deletion strains, growth OD

Measured: normalized growth

O=C1C=C2C(=CCOC2O)O1 (stereo unspecified)
active: locus YAL021C, strain ccr4, active compounds read low 0.679 | locus YAL026C, strain drs2, active compounds read low 0.644 | locus YAL030W, strain snc1, active compounds read low 0.781 | locus YBL061C, strain skt5, active compounds read low 0.796 | locus YBR009C, strain hhf1, active compounds read low 0.71 | locus YBR021W, strain FUR4, active compounds read low 0.762 | locus YBR023C, strain chs3, active compounds read low 0.784 | locus YBR171W, strain sec66, active compounds read low 0.672 | locus YBR231C, strain swc5, active compounds read low 0.73 | locus YBR279W, strain paf1, active compounds read low 0.78 | locus YCL011C, strain gbp2, active compounds read low 0.759 | locus YCL016C, strain dcc1, active compounds read low 0.73 | locus YCL069W, strain vba3, active compounds read low 0.752 | locus YCR088W, strain abp1, active compounds read low 0.792 | locus YDL005C, strain med2, active compounds read low 0.881 | locus YDL035C, strain GPR1, active compounds read low 0.776 | locus YDL040C, strain nat1, active compounds read low 0.887 | locus YDL074C, strain BRE1, active compounds read low 0.678 | locus YDL101C, strain DUN1, active compounds read low 0.851 | locus YDL185W, strain tfp1, active compounds read low 0.789 | locus YDL192W, strain arf1, active compounds read low 0.789 | locus YDR001C, strain nth1, active compounds read low 0.846 | locus YDR069C, strain doa4, active compounds read low 0.652 | locus YDR101C, strain arx1, active compounds read low 0.8 | locus YDR137W, strain rgp1, active compounds read low 0.335 | locus YDR150W, strain NUM1, active compounds read low 0.831 | locus YDR159W, strain sac3, active compounds read low 0.847 | locus YDR162C, strain NBP2, active compounds read low 0.258 | locus YDR297W, strain sur2, active compounds read low 0.797 | locus YDR318W, strain mcm21, active compounds read low 0.793 | locus YDR334W, strain swr1, active compounds read low 0.845 | locus YDR335W, strain msn5, active compounds read low 0.698 | locus YDR388W, active compounds read low 0.864 | locus YDR392W, strain spt3, active compounds read low 0.555 | locus YDR502C, strain sam2, active compounds read low 0.763 | locus YEL003W, strain gim4, active compounds read low 0.659 | locus YEL037C, strain rad23, active compounds read low 0.82 | locus YEL061C, strain CIN8 (second series), active compounds read low 0.759 | locus YEL061C, strain CIN8, active compounds read low 0.848 | locus YER015W, strain faa2, active compounds read low 0.635 | locus YER016W, strain bim1, active compounds read low 0.833 | locus YER110C, active compounds read low 0.597 | locus YER155C, strain BEM2 (second series), active compounds read low 0.303 | locus YER167W, strain BCK2, active compounds read low 0.795 | locus YFR010W, strain ubp6, active compounds read low 0.613 | locus YGL078C, strain dbp3, active compounds read low 0.869 | locus YGL086W, strain mad1, active compounds read low 0.806 | locus YGL167C, strain pmr1, active compounds read low 0.846 | locus YGL173C, strain kem1, active compounds read low 0.707 | locus YGL227W, strain vid30, active compounds read low 0.843 | locus YGL240W, strain doc1, active compounds read low 0.487 | locus YGL248W, strain PDE1, active compounds read low 0.883 | locus YGL253W, strain hxk2, active compounds read low 0.657 | locus YGR078C, strain PAC10, active compounds read low 0.702 | locus YGR135W, strain pre9, active compounds read low 0.784 | locus YGR229C, strain SMI1, active compounds read low 0.366 | locus YGR252W, strain gcn5, active compounds read low 0.462 | locus YHR013C, strain ard1, active compounds read low 0.589 | locus YHR027C, strain rpn1, active compounds read low 0.71 | locus YHR030C, strain SLT2, active compounds read low 0.9 and 0.845 | locus YHR079C, strain IRE1 (second series), active compounds read low 0.858 | locus YHR079C, strain IRE1, active compounds read low 0.84 | locus YHR129C, strain ARP1, active compounds read low 0.855 | locus YHR142W, strain chs7, active compounds read low 0.684 | locus YHR200W, strain rpn10, active compounds read low 0.91 | locus YIL066C, strain RNR3, active compounds read low 0.776 | locus YIL073C, strain SPO22, active compounds read low 0.5 | locus YIL125W, strain kgd1, active compounds read low 0.886 | locus YIR030C, strain dcg1, active compounds read low 0.911 | locus YJL092W, strain hpr5, active compounds read low 0.744 | locus YJL095W, strain BCK1 (second series), active compounds read low 0.833 | locus YJL095W, strain BCK1, active compounds read low 0.795 and 0.859 | locus YJL129C, strain trk1, active compounds read low 0.769 | locus YJL154C, strain vps35, active compounds read low 0.859 | locus YJL164C, strain tpk1, active compounds read low 0.757 | locus YJL166W, strain qcr8, active compounds read low 0.667 | locus YJL187C, strain SWE1 (second series), active compounds read low 0.829 | locus YJR075W, strain HOC1, active compounds read low 0.805
inactive: locus YAL013W, strain DEP1, active compounds read low 0.922 | locus YBR229C, strain ROT2, active compounds read low 0.991 | locus YCL029C, strain bik1, active compounds read low 0.913 | locus YDL134C, strain PPH21, active compounds read low 0.9 | locus YDR195W, strain ref2 0.927 | locus YER111C, strain swi4, active compounds read low 0.938 | locus YER155C, strain BEM2, active compounds read low 0.962 | locus YHR094C, strain hxt1, active compounds read low 0.948 | locus YJL115W, strain asf1, active compounds read low 0.961 | locus YJL134W, strain LCB3, active compounds read low 0.961 | locus YJL168C, strain set2, active compounds read low 0.939 | locus YJR043C, strain POL32, active compounds read low 0.882 | locus YJR066W, strain TOR1, active compounds read low 0.831
